Hits are enriched below; roughly 2.2% of the tested compounds scored in any of these assays.
ABCB6 inh MLPCN: ABCB6 transporter inhibitors, primary screen, K562-ABCB6 cells, flow cytometry, MLPCN library; 360,000 compounds, 0.19% hits; AID 602162, 2011; K562-ABCB6 porphyrin accumulation, 1 h; hits give low values; fluorescence ratio to DMSO, % at 10 µM;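 active = fluorescence ratio to DMSO below 75%, the collection mean minus 3 SD; inconclusive = too few cells collected in the well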;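 note: signal is porphyrin accumulated inside mitochondria; lower ratio means ABCB6 inhibition with less porphyrin fluorescence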
Target sequence (Q9NP58 whole entry, looked up): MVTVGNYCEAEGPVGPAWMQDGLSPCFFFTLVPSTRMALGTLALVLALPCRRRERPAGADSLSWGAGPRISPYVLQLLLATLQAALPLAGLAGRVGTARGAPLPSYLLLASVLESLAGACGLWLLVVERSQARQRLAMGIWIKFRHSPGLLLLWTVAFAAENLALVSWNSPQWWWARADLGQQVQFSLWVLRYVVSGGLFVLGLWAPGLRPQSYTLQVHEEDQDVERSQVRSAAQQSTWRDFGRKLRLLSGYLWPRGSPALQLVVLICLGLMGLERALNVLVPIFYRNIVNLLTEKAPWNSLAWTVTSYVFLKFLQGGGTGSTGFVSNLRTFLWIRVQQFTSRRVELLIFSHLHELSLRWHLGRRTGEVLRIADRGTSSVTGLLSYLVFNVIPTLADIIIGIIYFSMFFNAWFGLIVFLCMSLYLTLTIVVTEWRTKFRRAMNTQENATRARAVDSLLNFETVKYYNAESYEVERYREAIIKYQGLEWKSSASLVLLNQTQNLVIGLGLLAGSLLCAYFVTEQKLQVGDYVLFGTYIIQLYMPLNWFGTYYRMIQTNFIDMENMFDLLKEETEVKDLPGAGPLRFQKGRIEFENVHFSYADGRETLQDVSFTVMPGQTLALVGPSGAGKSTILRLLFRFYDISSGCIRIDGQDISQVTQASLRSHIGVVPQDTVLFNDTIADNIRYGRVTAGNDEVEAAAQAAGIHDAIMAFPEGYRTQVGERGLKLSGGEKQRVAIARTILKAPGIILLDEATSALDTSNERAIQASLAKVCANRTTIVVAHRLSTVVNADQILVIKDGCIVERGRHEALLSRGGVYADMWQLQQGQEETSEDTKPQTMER
H9c2 protect: cardioprotection against H2O2-induced cell death, primary screen, uHTS, H9c2 cells, ATPLite luminescence; protection from H2O2 cell death, % at 20 µM; 360,000 compounds, 0.63% hits; H9c2 cardiomyocytes, H2O2 injury protection, 2 h; AID 588492, 2011;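 active = compounds giving at least 50% protection of heart cells from peroxide-induced death in the single-dose screen, raw or plate-pattern-corrected value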
hiPSC survival: enhancers of single-cell hiPSC survival, primary screen, ATPlite luminescence; 100% = ROCK inhibitor wells, 0% = DMSO; survival enhancement, % at 20 µM; 360,000 compounds, 0.044% hits; AID 602274, 2012; in the data active = survival enhancement above about 18%;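 note: cells exposed to compounds for 16 hours before the ATP read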
beta cell repl: inducers of MIN6 beta-cell proliferation, primary screen, ATP luminescence, uHTS | 330,000 compounds, 0.29% hits | AID 2380, 2010 | MIN6 cells proliferation, ATPlite luminescence, 48 h; cells starved in 0.2% serum; 100% = growth in 10% serum | proliferation, % at 10 µM;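 active = compounds whose signal lies at least 3.5 SD above the mean of all wells on their plate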
Myeloid diff MLP: induction of myeloid progenitor differentiation, primary screen, cell-based, flow cytometry, MLPCN library. ER-HoxA9 myeloid progenitors, lysozyme-GFP differentiation. calls only at 10 µM. 360,000 compounds, 1% hits;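 active = normalized GFP-positive differentiation at or above the plate's own cutoff, the solvent-only control mean plus 3 SD; inconclusive = no clear call, values can overlap the other calls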;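 note: cells exposed to compound for four days before flow analysis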
ABCB6 blocker 1: ABCB6 transporter inhibitors, confirmation, K562-ABCB6 cells, flow cytometry, cherry pick 1; AID 602430, 2012; ratio response (% of DMSO), % at 10 µM; shares compounds with ABCB6 inh MLPCN; 700 tested, under 10 active; K562-ABCB6 porphyrin accumulation, 1 h; hits give low values;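 active = repeat-averaged ratio response below 75% of DMSO, the collection mean minus 3 SD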;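 note: median porphyrin fluorescence at 575 nm with 488 nm excitation from mitochondria; lower ratio means less porphyrin signal so ABCB6 inhibition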
Large screens that a line does not name were inactive (follow-up assays come after a bar, where shown).

CCOC(=O)c1ccc(NC(=O)CSc2nnc(CNC(=O)c3ccco3)o2)cc1	ABCB6 inh MLPCN 14 | ABCB6 blocker 1 inactive
N#Cc1c(N2CCOCC2)nsc1-c1ccc(C(F)(F)F)cc1	none
N/C(=N\OC(=O)/C=C/c1ccccc1)c1ccccc1	none
Cc1nnc2ccc(-c3cccc(NC(=O)c4ccc(Br)o4)c3)nn12	none
COc1cc(/C=C/C(=O)O)ccc1O	none
Cc1ccc(C(CC(=O)N2CCCC2)c2ccccc2)c(O)c1C (configuration not stated)	none
COc1ccc(-c2ccc3c(N)c(C(=O)c4ccc(OC)c(OC)c4)sc3n2)cc1	none
O=C(Nc1ccc(S(=O)(=O)Nc2ncccn2)cc1)c1cccnc1	none
C(=Nc1ccc(Nc2ccccc2)cc1)c1ccc2ccccc2c1	none (no result: beta cell repl)
CCOc1ccccc1N(C)C(=O)c1sc2ncn(CC(=O)N3CCCCC3C)c(=O)c2c1C (configuration not stated)	none | ABCB6 blocker 1 inactive
CC(CC(=O)N1CCN(c2ccccc2F)CC1)c1ccccc1 (configuration not stated)	none
COc1ccc(S(=O)(=O)N2CCN(C(=O)CN3C(=O)NC4(CCCC4)C3=O)CC2)cc1	none
O=C(O)C1CCN(S(=O)(=O)c2ccc(Cl)s2)CC1	none | ABCB6 blocker 1 inactive
CCNc1cc(Cl)nc(SC)n1	none
CCN(C(=O)COc1cc(=O)n(CC)c2ccccc12)c1cccc(Cl)c1	none
O=C(c1ccco1)N1CCN(C(=O)c2cc(-c3ccccc3)nc3ccccc23)CC1	none
Cc1cc(C)cc(NC(=O)c2sc3nc4n(c(=O)c3c2C)CCC4)c1	none
CC(=O)Nc1cc(-c2ccc(N3CCN(C)CC3)cc2)cn2c(-c3ccccc3)cnc12	none (no result: beta cell repl)
COCCCNC(=O)c1ccc2c(c1)CCN2S(C)(=O)=O	ABCB6 inh MLPCN 69 | ABCB6 blocker 1 inactive
O=C(CCN1C(=O)C2C3CC(C(Br)C3Br)C2C1=O)OCC(=O)c1ccccc1 (configuration not stated)	ABCB6 inh MLPCN 71 | ABCB6 blocker 1 inactive
O=C(NC1CCCCC1)N1CCC(c2nc(-c3ccc(S(=O)(=O)N4CCCC4)cc3)no2)CC1	ABCB6 inh MLPCN 70 | ABCB6 blocker 1 inactive
Cc1cccc(NC(=O)CN2CCN(C(=O)c3c(C)nn(Cc4ccccc4)c3C)CC2)c1C	ABCB6 inh MLPCN 56 | ABCB6 blocker 1 inactive
O=C(COc1ccccc1)Nc1nc2c(s1)CCCC2	none
O=C(O)COCC(=O)N1CCCN(c2nccc(C(F)(F)F)n2)CC1	ABCB6 inh MLPCN 50 | ABCB6 blocker 1 inactive
CC1CCc2c(sc(NC(=O)c3ccc(Cn4cc([N+](=O)[O-])cn4)o3)c2C#N)C1 (configuration not stated)	none
CN(C)C(=O)Nc1ccccc1CC[N+](=O)[O-]	none
N#Cc1cc2c(nc1SCC(=O)Nc1sc3c(c1C#N)CCC3)CCCC2	none
N#Cc1c2n(c3c(=O)n(Cc4ccccc4)cnc13)CCCC2	ABCB6 inh MLPCN 55 | ABCB6 blocker 1 inactive
Cc1cc(C)cc(N(C(=O)c2csnn2)C(C(=O)NC2CCCC2)c2cccnc2)c1 (configuration not stated)	ABCB6 inh MLPCN 74 | ABCB6 blocker 1 inactive
CC(=O)c1cccc(NC(=O)c2sc(Cl)nc2C)c1	none
COc1cc(/C=C/c2ccc3cccc(O)c3n2)cc(OC)c1OC	none (no result: Myeloid diff MLP)
CC(OC(=O)c1ccc(=O)n(Cc2ccccc2)n1)C(=O)Nc1cccc(Cl)c1 (configuration not stated)	ABCB6 inh MLPCN 68 | ABCB6 blocker 1 inactive
COc1cc2c(C(=O)N(C)c3ccc(F)cc3)cn(C)c(=O)c2cc1OC	ABCB6 inh MLPCN 14 | ABCB6 blocker 1 inactive
C[C@@H]1CCCCO[C@H](CN(C)S(=O)(=O)c2cccs2)[C@@H](C)CN([C@H](C)CO)C(=O)c2cc(NC(=O)C3CCCCC3)ccc2O1	none (no result: beta cell repl)
Cc1nc2c(C(=O)N3CCCCC3)cnn2c(C)c1Cc1ccccc1F	none | ABCB6 blocker 1 inactive
CNS(=O)(=O)c1cc(NC(=O)c2cccc3cccnc23)ccc1C	none
COc1ccc(C(=O)NCCNC(=O)c2cnccn2)cc1OC	none
O=C(Cn1cccc1C(=O)c1ccccc1)NCCCc1ccccc1	none
COc1cccc(NC(=O)COC(=O)CCCC2=NS(=O)(=O)c3ccccc3N2)c1	ABCB6 inh MLPCN 14 | ABCB6 blocker 1 inactive
COc1ccccc1/C=N/NC(=O)CSc1cc(C)nc2ccccc12	none
COc1cc(NC(=O)COC(=O)Cn2cnc3c2c(=O)n(C)c(=O)n3C)cc(OC)c1	none
O=c1c2c(nc(NCCO)n1CC1CCCCC1)-c1ccccc1CC21CCCC1	ABCB6 inh MLPCN 61 | ABCB6 blocker 1 inactive
COc1ccc(CCNC(=O)c2cc(-c3ccccc3O)n[nH]2)cc1OC	none
COc1ccc(N(CC(=O)Nc2c(C)n(C)n(-c3ccccc3)c2=O)S(=O)(=O)c2ccc(C)cc2)cc1	ABCB6 inh MLPCN 72 | ABCB6 blocker 1 inactive
Cc1ccc(S(=O)(=O)N2CCN(C(=O)CN3CCOCC3)C2C(C)C)cc1 (configuration not stated)	ABCB6 inh MLPCN 59 | ABCB6 blocker 1 inactive
Oc1ccc(Br)cc1-c1cc(-c2ccccc2)n[nH]1	none
CC1(C)Cn2c(nnc2-c2ccccc2)S1	ABCB6 inh MLPCN 74 | ABCB6 blocker 1 inactive
Cc1cc(S(=O)(=O)NC2CCCCC2)ccc1OCC(=O)NCC1CCCO1 (configuration not stated)	ABCB6 inh MLPCN 73 | ABCB6 blocker 1 inactive
Cc1ccc(C)c2[nH]c(=O)c(CN(CCN3CCOCC3)Cc3nnnn3CC3CCCO3)cc12 (configuration not stated)	none
CCOc1ccc(NC(=O)c2sc3nc4n(c(=O)c3c2C)CCC4)cc1	none | ABCB6 blocker 1 inactive
O=C(NCc1n[nH]c(=S)n1-c1cccc(Cl)c1)c1ccc(S(=O)(=O)N2CCCC2)cc1	ABCB6 inh MLPCN 33 | ABCB6 blocker 1 inactive
O=S(=O)(Nc1ccc(Cc2ccncc2)cc1)c1ccc(Br)s1	none
COc1ccc(NC(=O)c2cccc(S(=O)(=O)N3CCCCC3)c2)c(OC)c1	ABCB6 inh MLPCN 13 | ABCB6 blocker 1 inactive
COC(=O)c1c(NC(=O)CC2NCCNC2=O)sc2c1CCCC2 (configuration not stated)	none
COc1ccc(N2CCN(c3ncccc3C#N)CC2)cc1	ABCB6 inh MLPCN 74 | ABCB6 blocker 1 inactive
